# Assay results: the supplement of paper PMC4466140
# How the values were obtained:
# Assay in all cases: SPOT peptide array binding signal intensity (averaged, normalized) (arbitrary units (background-subtracted, floor 0; scale differs between SH3 domains)); higher = stronger binding of the SH3 domain to the peptide
# [1] = target: AgAbp1
# Method in brief: (§1)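 Cellulose membranes carried synthetic 15-mer peptides with cysteines swapped for serines. These were incubated overnight at 4°C with 10 μg/ml of GST-fused SH3 domains from four yeast species in TBS-based blocking buffer. Binding signal, detected with anti-GST antibody and quantified in Genespotter, is the normalized, background-subtracted spot intensity averaged over replicates, in arbitrary units specific to each domain.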
# [2] = target: AgBbc1
# Method in brief: as §1
# [3] = target: AgBem1-D1
# Method in brief: as §1
# [4] = target: AgBzz1-D1
# Method in brief: as §1
# [5] = target: AgBzz1-D2
# Method in brief: as §1
# [6] = target: AgCyk3
# Method in brief: as §1
# [7] = target: AgFus1
# Method in brief: as §1
# [8] = target: AgHof1
# Method in brief: as §1
# [9] = target: AgHse1
# Method in brief: as §1
# [10] = target: AgLsb1
# Method in brief: as §1
# [11] = target: AgLsb4
# Method in brief: as §1
# [12] = target: AgMyo5
# Method in brief: as §1
# [13] = target: AgNbp2
# Method in brief: as §1
# [14] = target: AgRvs167
# Method in brief: as §1
# [15] = target: AgSho1
# Method in brief: as §1
# [16] = target: AgSla1-D1-D2
# Method in brief: as §1
# [17] = target: AgSla1-D3
# Method in brief: as §1
# [18] = target: CaAbp1-D1
# Method in brief: as §1
# [19] = target: CaAbp1-D2
# Method in brief: as §1
# [20] = target: CaBbc1
# Method in brief: as §1
# [21] = target: CaBem1-D1
# Method in brief: as §1
# [22] = target: CaBzz1-D1
# Method in brief: as §1
# [23] = target: CaBzz1-D2
# Method in brief: as §1
# [24] = target: CaCyk3
# Method in brief: as §1
# [25] = target: CaFus1
# Method in brief: as §1
# [26] = target: CaHof1
# Method in brief: as §1
# [27] = target: CaHse1
# Method in brief: as §1
# [28] = target: CaLsb1
# Method in brief: as §1
# [29] = target: CaLsb4
# Method in brief: as §1
# [30] = target: CaMyo5
# Method in brief: as §1
# [31] = target: CaNbp2
# Method in brief: as §1
# [32] = target: CaRvs167
# Method in brief: as §1
# [33] = target: CaRvs167-3
# Method in brief: as §1
# [34] = target: CaSho1
# Method in brief: as §1
# [35] = target: CaSla1-D1-D2
# Method in brief: as §1
# [36] = target: CaSla1-D3
# Method in brief: as §1
# [37] = target: ScAbp1
# Method in brief: as §1
# [38] = target: ScBbc1
# Method in brief: as §1
# [39] = target: ScBem1-D1
# Method in brief: as §1
# [40] = target: ScBzz1-D1
# Method in brief: as §1
# [41] = target: ScBzz1-D2
# Method in brief: as §1
# [42] = target: ScCyk3
# Method in brief: as §1
# [43] = target: ScFus1
# Method in brief: as §1
# [44] = target: ScHof1
# Method in brief: as §1
# [45] = target: ScHse1
# Method in brief: as §1
# [46] = target: ScLsb1
# Method in brief: as §1
# [47] = target: ScLsb2
# Method in brief: as §1
# [48] = target: ScLsb3
# Method in brief: as §1
# [49] = target: ScLsb4
# Method in brief: as §1
# [50] = target: ScMyo3
# Method in brief: as §1
# [51] = target: ScMyo5
# Method in brief: as §1
# [52] = target: ScNbp2
# Method in brief: as §1
# [53] = target: ScPex13
# Method in brief: as §1
# [54] = target: ScRvs167
# Method in brief: as §1
# [55] = target: ScSho1
# Method in brief: as §1
# [56] = target: ScSla1-D1-D2
# Method in brief: as §1
# [57] = target: ScSla1-D3
# Method in brief: as §1
# [58] = target: SpAbp1-D1
# Method in brief: as §1
# [59] = target: SpBbc1
# Method in brief: as §1
# [60] = target: SpBzz1-D1
# Method in brief: as §1
# [61] = target: SpBzz1-D2
# Method in brief: as §1
# [62] = target: SpCyk3
# Method in brief: as §1
# [63] = target: SpHof1
# Method in brief: as §1
# [64] = target: SpHof1-2
# Method in brief: as §1
# [65] = target: SpHof1-3
# Method in brief: as §1
# [66] = target: SpHse1
# Method in brief: as §1
# [67] = target: SpLsb1
# Method in brief: as §1
# [68] = target: SpLsb4
# Method in brief: as §1
# [69] = target: SpMyo1
# Method in brief: as §1
# [70] = target: SpNbp2
# Method in brief: as §1
# [71] = target: SpPex13
# Method in brief: as §1
# [72] = target: SpRvs167
# Method in brief: as §1
# [73] = target: SpSla1-D1-D2
# Method in brief: as §1
# [74] = target: SpSla1-D3
# Method in brief: as §1
binder,measurement,setting,value
GAGERPRLVPRPINV,SPOT peptide array binding signal intensity,[1],13
same,SPOT peptide array binding signal intensity,[2],148
same,SPOT peptide array binding signal intensity,[3],23
same,SPOT peptide array binding signal intensity,[4],27
same,SPOT peptide array binding signal intensity,[5],33
same,SPOT peptide array binding signal intensity,[6],6
same,SPOT peptide array binding signal intensity,[7],4.5
same,SPOT peptide array binding signal intensity,[8],8.5
same,SPOT peptide array binding signal intensity,[9],≤ 0
same,SPOT peptide array binding signal intensity,[10],9
same,SPOT peptide array binding signal intensity,[11],28
same,SPOT peptide array binding signal intensity,[12],0.5
same,SPOT peptide array binding signal intensity,[13],≤ 0
same,SPOT peptide array binding signal intensity,[14],2
same,SPOT peptide array binding signal intensity,[15],≤ 0
same,SPOT peptide array binding signal intensity,[16],≤ 0
same,SPOT peptide array binding signal intensity,[17],1
same,SPOT peptide array binding signal intensity,[18],17
same,SPOT peptide array binding signal intensity,[19],8
same,SPOT peptide array binding signal intensity,[20],314
same,SPOT peptide array binding signal intensity,[21],68.5
same,SPOT peptide array binding signal intensity,[22],109
same,SPOT peptide array binding signal intensity,[23],51.2
same,SPOT peptide array binding signal intensity,[24],285
same,SPOT peptide array binding signal intensity,[25],≤ 0
same,SPOT peptide array binding signal intensity,[26],0.5
same,SPOT peptide array binding signal intensity,[27],≤ 0
same,SPOT peptide array binding signal intensity,[28],0.75
same,SPOT peptide array binding signal intensity,[29],102
same,SPOT peptide array binding signal intensity,[30],6.5
same,SPOT peptide array binding signal intensity,[31],≤ 0
same,SPOT peptide array binding signal intensity,[32],3.5
same,SPOT peptide array binding signal intensity,[33],≤ 0
same,SPOT peptide array binding signal intensity,[34],21
same,SPOT peptide array binding signal intensity,[35],15.5
same,SPOT peptide array binding signal intensity,[36],0.75
same,SPOT peptide array binding signal intensity,[37],10
same,SPOT peptide array binding signal intensity,[38],29.5
same,SPOT peptide array binding signal intensity,[39],≤ 0
same,SPOT peptide array binding signal intensity,[40],13
same,SPOT peptide array binding signal intensity,[41],44.5
same,SPOT peptide array binding signal intensity,[42],53
same,SPOT peptide array binding signal intensity,[43],≤ 0
same,SPOT peptide array binding signal intensity,[44],3.25
same,SPOT peptide array binding signal intensity,[45],4.5
same,SPOT peptide array binding signal intensity,[46],98.2
same,SPOT peptide array binding signal intensity,[47],4.5
same,SPOT peptide array binding signal intensity,[48],531
same,SPOT peptide array binding signal intensity,[49],20
same,SPOT peptide array binding signal intensity,[50],47.5
same,SPOT peptide array binding signal intensity,[51],4
same,SPOT peptide array binding signal intensity,[52],8
same,SPOT peptide array binding signal intensity,[53],1
same,SPOT peptide array binding signal intensity,[54],91.3
same,SPOT peptide array binding signal intensity,[55],13.5
same,SPOT peptide array binding signal intensity,[56],25.5
same,SPOT peptide array binding signal intensity,[57],20
same,SPOT peptide array binding signal intensity,[58],11
same,SPOT peptide array binding signal intensity,[59],22.8
same,SPOT peptide array binding signal intensity,[60],384
same,SPOT peptide array binding signal intensity,[61],0.75
same,SPOT peptide array binding signal intensity,[62],8
same,SPOT peptide array binding signal intensity,[63],5.5
same,SPOT peptide array binding signal intensity,[64],6
same,SPOT peptide array binding signal intensity,[65],5.75
same,SPOT peptide array binding signal intensity,[66],≤ 0
same,SPOT peptide array binding signal intensity,[67],410
same,SPOT peptide array binding signal intensity,[68],740
same,SPOT peptide array binding signal intensity,[69],4.75
same,SPOT peptide array binding signal intensity,[70],≤ 0
same,SPOT peptide array binding signal intensity,[71],≤ 0
same,SPOT peptide array binding signal intensity,[72],6.67
same,SPOT peptide array binding signal intensity,[73],4
same,SPOT peptide array binding signal intensity,[74],1
